Source: PubChem BioAssay (National Center for Advancing Translational Sciences (NCATS))
CHX counter = counter-screen for Shiga toxin inhibitors: cycloheximide protein synthesis inhibition; cell reporter, cycloheximide protein synthesis inhibition counterscreen; max response, %; 300,000 tested, 12% active; in the data active = max response mostly above about 13%, no sharp cut-off; inactive = mostly below about 14%; note: read at 38.3 µM for the half of the compounds with a filed dose
Pf growth 96h = inhibits malaria parasite growth, 96 h; P. falciparum luciferase reporter growth, 96 h; Potency, µM (highest dose often 28.7 µM), usual class: inhibitors; 320,000 tested, 6.9% active
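Readout is luminescence from an integrated firefly luciferase in P. falciparum. Red cells, 2% hematocrit and 0.05% parasitemia final, were cultured with compound through two parasite generations (96 hours) at 37 C, 5% CO2.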
Shiga toxin inh = blocks Shiga toxin action in Vero cells; Vero cells, Shiga toxin protein synthesis inhibition reporter; inhibition, % at 38.7 µM; 290,000 tested, 9.2% active; in the data active = inhibition mostly above about 28%, no sharp cut-off; inactive = mostly below about 43%
AMA1 RON2 block = inhibitors of Plasmodium falciparum AMA1-RON2 interaction; 360,000 tested, 0.2% active; Potency, µM (titrated, usually from 58.2 µM), hits mostly inhibitors; AlphaScreen AMA1-biotinylated RON2 peptide binding; note: nearly all actives have a fitted effect of over 45% in size
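AMA1 (3D7) with his tag at 25 nM final met compounds first, then biotinylated RON2 peptide at 25 nM; detection used donor plus acceptor beads, 10 µg/mL apiece, read by AlphaScreen after 30 min at room temperature.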
Pf growth 48h = P. falciparum growth inhibition at 48 hours (one generation) | P. falciparum luciferase growth in erythrocytes, 48 h | 310,000 tested, 5.9% active | AID 504832 | Potency, µM (top dose mostly 28.7 µM), most hits filed as inhibitors
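Parasite viability was followed by luminescence of a genomically integrated firefly luciferase. Cultures held 0.1% parasitemia at 2% hematocrit (final), incubated under 5% CO2 at 37 C.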
SARS PLpro yeast = SARS-CoV PLP inhibition in yeast; 330,000 tested, 0.19% active; S. cerevisiae expressing SARS-CoV PLpro, growth rescue; Potency, µM (titrated, usually from 32.9 µM), most hits filed as activators; calls by dose curve; note: nearly all actives have a fitted effect of over 55% in size
Each line names hits and unclear results; the compound was inactive in the other large screens. Sampled rows, rich in hits. Any-hit rate of the full collection: about 19%. Unless noted, calls come from the whole dose curve; as a rule, active = well fitted curve in the direction sought with a large enough effect; inconclusive = small, poorly fitted or top-dose-only effect, or another doubt; inactive = no such curve, though single readings can be large; an effect the other way counts as inactive or inconclusive.

COc1ccc(NS(=O)(=O)c2ccc(NC(=O)c3ccc(CN4CCOCC4)cc3)cc2)cc1	Pf growth 48h 15µM
COc1ccc(OC)c(NC(=O)[C@@H]2CCCN2C(=O)c2cccs2)c1	none
Cc1cccc(N2C(=O)CSC23CCCCC3)c1	Pf growth 96h 1.47µM
CCN1CCN(c2cc(C)c3cc(NC(=O)CCC(=O)N4CCN(c5ccccc5)CC4)ccc3n2)CC1	Pf growth 48h inconclusive
Cc1nnc(SCc2nnc(-c3ccc(Cl)cc3)o2)n1-c1ccccc1	Pf growth 48h inconclusive (no result: Pf growth 96h)
c1ccc(-n2ncc3c2ncn2nc(-c4ccco4)nc32)cc1	CHX counter 38, Shiga toxin inh 46 (no result: Pf growth 96h)
Cc1ccc(N/C=C/C(=O)c2ccc(C)cc2)cc1	CHX counter 64.8, Shiga toxin inh 123.9 (no result: Pf growth 48h)
COc1ccc2c(C)c(CCC(=O)NCCCN3CCCC3=O)c(=O)oc2c1C	none
O=C(C[n+]1cc(-c2ccccc2)n2c1CCC2)OCc1ccccc1	Pf growth 96h inconclusive
COCCN(C(=O)COC(=O)CCS(=O)(=O)c1ccccc1)c1c(N)n(Cc2ccccc2)c(=O)[nH]c1=O	Pf growth 48h inconclusive (no result: CHX counter, Shiga toxin inh)
N/C(=N\O)c1ccc(Cl)cc1Cl	none
COc1ccc(CC(=O)NCCS(=O)(=O)N2CCN(c3ccccc3OC)CC2)cc1	none (no result: CHX counter, Shiga toxin inh)
c1ccc(N2CCN(c3ccccc3)C2c2cccs2)cc1	CHX counter 30, Shiga toxin inh 94 (no result: Pf growth 96h)
Cc1cc(C(=O)N/N=C/c2ccc([N+](=O)[O-])s2)c2ccccc2n1	Pf growth 48h 4.65µM
Oc1ccc(-c2nc3ccccc3nc2-c2ccccc2)cc1	Pf growth 48h inconclusive
CCCc1cc(=O)oc2cc(C)cc(OC(C)C(=O)NCCN3CCOCC3)c12 (stereo not given)	Pf growth 96h 9.28µM, Pf growth 48h 10.4µM
CCO[C@@H]1OC(C(=O)N2CCN(Cc3ccccc3)CC2)=C[C@H](c2coc3ccccc3c2=O)[C@H]1CCCO	Pf growth 96h 5.2µM, Pf growth 48h inconclusive
CCOc1ccc(CCNC(=O)C2=C(C)C(=O)OC23CCCCC3)cc1OCC	none
Nc1nnc(-c2cc3c(ccc4ccccc43)oc2=O)s1	none (no result: AMA1 RON2 block)
CCOc1ccc(OCC(=O)Nc2ccccc2C(F)(F)F)cc1	CHX counter 23
Cc1ccc(NC(=O)C2CCC(N3C(=O)C4CCCCC4C3=O)CC2)cc1 (stereo not given)	none
Fc1ccc(-c2csc(/C=C/c3ccc4c(c3)OCO4)n2)cc1	CHX counter 20, Shiga toxin inh 39
COc1cc(/C=C(\NC(=O)c2ccccc2)C(=O)N2CC3CC(C2)c2cccc(=O)n2C3)cc(OC)c1OC (stereo not given)	none
O=C(N/N=C/c1cccnc1)c1ccc2ccccc2c1O	CHX counter 19.5, Shiga toxin inh 37.9 (no result: SARS PLpro yeast)
Cc1noc(C)c1COc1ccc(C(=O)OCC(=O)Nc2ccc3ccccc3c2)cc1	none (no result: Pf growth 48h)
c1ccc(C2=Nc3cccnc3C(c3ccccc3)=NN2)cc1	CHX counter 34, Shiga toxin inh 92
CC1CCN(C(=O)c2ccc(CS(=O)(=O)Cc3ccccc3)cc2)CC1	Pf growth 96h inconclusive
CCCc1cc(=O)[nH]c(SCC(=O)Nc2cc(S(=O)(=O)N3CCCCC3)ccc2C)n1	Pf growth 96h inconclusive, Pf growth 48h inconclusive (no result: CHX counter, Shiga toxin inh)
O=C(OCC(=O)c1c[nH]c2ccccc12)c1ccco1	CHX counter 68.1, Pf growth 96h 5.22µM, Shiga toxin inh 88.4
Cc1cc(COc2ccccc2O)on1	none (no result: Pf growth 48h)
CCOc1ccccc1NC(=O)C(=O)N/N=C/c1ccc([N+](=O)[O-])cc1	none
CN1CCN(CC(=O)Nc2c(C#N)cnn2-c2ccccc2)CC1	none
COc1cccc(C(=O)N2CCCC(c3nc(-c4cccs4)no3)C2)c1 (stereo not given)	Pf growth 96h 9.3µM
COc1ccc(OC)c(S(=O)(=O)N2CCc3ccccc32)c1	Pf growth 48h inconclusive
Fc1ccc(/C=N/Nc2ccccn2)cc1	CHX counter 62, Shiga toxin inh 68
COC(=O)[C@@]1(Cc2ccc(F)cc2)[C@H]2c3cc(C(=O)N(C)C)n(Cc4c(CO)[nH]cc(C)c4=O)c3C[C@H]2CN1C(=O)c1ccccc1	Pf growth 96h 1.9µM, Pf growth 48h 1.3µM
COc1cc2oc(-c3ccc(O)cc3)cc(=O)c2c(O)c1OC	CHX counter 10, Pf growth 96h 10µM
CCOC1=C2CN(S(=O)(=O)c3ccc(C)cc3)[C@H](c3ccccc3)C[C@@H]2N(S(=O)(=O)c2ccc(C)cc2)[C@H](c2cccs2)C1	none (no result: CHX counter, Pf growth 96h, Shiga toxin inh, Pf growth 48h, SARS PLpro yeast)
Cc1ccc(OCC(=O)NC2=NCCS2)cc1	CHX counter 25, AMA1 RON2 block inconclusive
COc1ccc2c(c1OC)C(=O)N1C2SC[C@H]1C(=O)NC1CC1 (stereo not given in full)	none
COc1ccc(C(=O)c2c3ccccc3[n+]([O-])n2Cc2ccc(C(N)=O)cc2)cc1	Pf growth 96h 6.6µM, Pf growth 48h inconclusive (no result: CHX counter, Shiga toxin inh)
C[C@@H]1CN([C@@H](C)CO)C(=O)c2cc(NC(=O)C3CC3)ccc2O[C@@H]1CN(C)C(=O)NC1CCCCC1	none (no result: CHX counter, Pf growth 96h, Shiga toxin inh, Pf growth 48h)
COCc1cc(=O)n2[nH]c(-c3cccc(Br)c3)cc2n1	CHX counter 27
Cc1cccc(C)c1NC(=S)N1CCC(c2ccccc2)C1 (stereo not given)	none
C/C(=N\NC(=O)c1ccc(N(C)C)cc1)c1ccc(C)cc1C	Shiga toxin inh 24
COc1cccc2cc(C(=O)Nc3ccc(F)cc3)c(=Nc3ccc(C(=O)O)cc3)oc12	CHX counter 51.0, Shiga toxin inh 76.1
CC(C)Oc1ccc(C(=O)N(Cc2ccco2)C2CCS(=O)(=O)C2)cc1 (stereo not given)	none (no result: Pf growth 96h)
O=C(O)c1ccccc1C(=O)Nc1ccc(Br)c(C(F)(F)F)c1	none
Cc1cccc[n+]1CC(=O)c1ccc(NC(=O)c2ccccc2)cc1	Pf growth 48h 2.9µM
Cc1ncsc1CCOC(=O)C1C2CC3CC(C2)CC1C3 (stereo not given)	Pf growth 96h 13µM, Pf growth 48h inconclusive
COc1ccc2[nH]c3c(=O)n4c(nc3c2c1)SCC4	Pf growth 96h 10µM
Cc1occc1-c1nnc(SCC(=O)NCCc2ccccc2)n1C(C)c1ccccc1 (stereo not given)	Pf growth 96h 8.3µM, Pf growth 48h inconclusive
O=c1cc(-c2ccc(O)cc2)oc2cc(OC3OC(CO)C(O)C(O)C3O)c(C3OC(CO)C(O)C(O)C3O)c(O)c12 (stereo not given)	none (no result: Pf growth 96h, AMA1 RON2 block, Pf growth 48h, SARS PLpro yeast)
CCOC(=O)C(C)Oc1ccc(NC(=O)C(Cl)Cl)cc1 (stereo not given)	none
Cc1ccc(N=Nc2c(N)n(-c3ccccc3)[nH]c2=O)cc1	CHX counter 38, Shiga toxin inh 122
O=C(CSc1nc2ccc(NC(=O)CSc3nnnn3-c3ccccc3)cc2s1)Nc1ccccc1	Pf growth 96h inconclusive
CCC(C)(C)c1ccc2c(c1)C(=O)c1ccccc1C2=O	CHX counter 62, Pf growth 96h inconclusive, Shiga toxin inh 37
Cc1cccc(Nc2ncnc(N)n2)c1	none
Cc1cccc(C)c1OCc1cc(C(=O)N2CCC(c3ccncc3)CC2)no1	CHX counter 36.5, Shiga toxin inh 57.9
O=c1oc2ccc3ccccc3c2cc1-c1nnc(-c2ccccc2)o1	CHX counter 42.0
COc1ccccc1C(=O)Nc1ccccc1C(=O)NCc1ccco1	CHX counter 32.3
COC(=O)C(CC(=O)c1ccc(Cl)cc1)c1ccc(C(C)C)cc1 (stereo not given)	CHX counter 37, Pf growth 96h inconclusive, Shiga toxin inh 70
